Test results taken from PubChem BioAssay.
Values without a mark were called inactive. The rule behind the calls is not given here.

target: Pantothenate synthetase (Mycobacterium tuberculosis (strain ATCC 25618 / H37Rv)) (UniProt P9WIL5); test: Recombinant Mtb pantothenate synthetase (PanC) inhibitors, coupled enzyme, confirmatory (AID 375); conditions: coupled enzyme assay; at 10 µM, active compounds read high;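 note: 0% = full reaction with vehicle and 100% = no enzyme background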
Sequence (P9WIL5 whole entry, looked up): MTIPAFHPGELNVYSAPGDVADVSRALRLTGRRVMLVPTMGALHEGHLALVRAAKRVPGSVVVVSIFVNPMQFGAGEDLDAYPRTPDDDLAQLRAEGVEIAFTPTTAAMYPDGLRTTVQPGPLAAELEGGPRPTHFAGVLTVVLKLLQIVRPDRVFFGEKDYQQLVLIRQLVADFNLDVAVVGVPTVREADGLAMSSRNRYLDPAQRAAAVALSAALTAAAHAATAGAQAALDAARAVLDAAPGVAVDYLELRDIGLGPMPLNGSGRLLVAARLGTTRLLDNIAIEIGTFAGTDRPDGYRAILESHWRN

Row | SMILES | inhibition
1 | O=C1c2ccccc2C(=O)N1CNc1ccccc1 | 0%
2 | Fc1cccc(Nc2ncnc3c2cnn3-c2ccccc2)c1 | 2%
3 | CCOC(=O)c1ccc(S(=O)(=O)NC2CCCCCCC2)n1C | 0%
4 | O=C(COC(=O)C12CC3CC(CC(O)(C3)C1)C2)N1CCN(S(=O)(=O)c2ccc(Cl)cc2)CC1 | 3%
